# High-throughput results deposited in PubChem by several laboratories.
# Only some compounds are listed: those with a hit (about 4.9% of all), similar ones and a draw of the others.
# tim10-1 inh: inhibits growth of tim10-1 mutant yeast. 2.2% of 330,000 active. AID 463190. inhibition, % at 20 µM. S. cerevisiae tim10-1 ts strain growth, BacTiter-Glo, 24 h;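 active = inhibition of at least 40%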;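 also: mutant grown at 25 °C; 0% = DMSO wells with yeast and 100% = wells holding no yeast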
# TIM10 inh: growth inhibitors of TIM10 yeast strain; S. cerevisiae TIM10 strain growth, BacTiter-Glo luminescence, 24 h; inhibition, % at 10 µM; 1.4% of 330,000 active; AID 463195;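 active = inhibition of 40% or more at the single tested concentration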;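 also: wild-type TIM10 isogenic control strain grown at permissive 25 °C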
# SKKanGAS inh: blocks kanamycin growth of S. pyogenes SKKanGAS strain. 1.3% of 300,000 active. BacTiter-Glo, 6 h. inhibition, % at 7.5 µM;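 active = mean replicate score, as percent of positive control median, at least 50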;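 also: strain carries kanamycin resistance gene driven by streptokinase promoter and grows in 40 µg/ml kanamycin; loss of luminescence reflects streptokinase promoter inhibition or plain growth inhibition; 0% = median of DMSO wells and 100% = positive control at its reference dose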
# tim23-1 inh: tim23-1 yeast growth inhibition. S. cerevisiae tim23-1 growth, BacTiter-Glo luminescence, 24 h. inhibition, % at 20 µM. 1.3% of 330,000 active;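 active = growth inhibition of the mutant yeast at or above 50%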;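 also: temperature-sensitive mutant grown at 25 °C; plate controls were DMSO-treated mutant yeast for no effect and medium wells lacking yeast for full effect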
# NLRP3 yeast inh: NALP3 inhibition in yeast; 0.39% of 330,000 active; Yeast reconstituted NLRP3/ASC/caspase-1, beta-gal luminescence, 24 h; inhibition, % at 10 µM;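 active = inhibition of 50% or more; inactive = inhibition below 50%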;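 also: plate controls were induced DMSO wells for no effect and uninduced yeast grown without galactose for full effect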
# NALP1 inh: NALP1 inhibition. S. cerevisiae NALP1/ASC/caspase-1 growth, X-gal OD620, 72 h. inhibition, % at 10 µM. 0.61% of 280,000 active; in the data active = inhibition mostly above about 24%, no sharp cut-off; inactive = mostly below about 32%
# tim10-1 confirm: confirmation of tim10-1 mutant yeast growth inhibitors; shares compounds with tim10-1 inh; S. cerevisiae tim10-1 ts strain growth, BacTiter-Glo, 24 h; inhibition, % at 20 µM; 56% of 7,400 active; AID 463213;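 active = inhibition of yeast growth at or above a set limit in either of two repeat tests at 20 µM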;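 also: tim10-1 mutant grown at permissive 25 °C to find synthetic lethal compounds; 0% = DMSO yeast wells and 100% = medium wells without yeast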
# Numbers without * were called inactive; . = no result given.
SMILES,tim10-1 inh,TIM10 inh,SKKanGAS inh,tim23-1 inh,NLRP3 yeast inh,NALP1 inh,tim10-1 confirm
CCCCC(=O)Nc1ccc(NC(=S)NC(=O)CCCCl)cc1OC,48*,35,2,22,17,31,39*
COc1ccc2nc(N/C(N)=N/C(=S)Nc3ccccc3)nc(C)c2c1,50*,37,10,44,21,-3,19
CCOC(=O)c1c(C)[nH]c(C(=O)Nc2ccc3c(c2)OCO3)c1C,43*,39,3,45,29,16,32*
O=C(O)/C=C/C(=O)c1ccc2c(c1)CCc1ccccc1-2,58*,27,39,48,38,.,54*
Cc1cccc(N(CC(=O)NC2CCCC2)C(=O)c2csnn2)c1C,-6,16,3,12,19,10,.
O=C(CSc1nnc(NC(=O)c2ccc(F)cc2)s1)NC1CCCC1,-17,-5,0,-3,10,23,.
COc1ccc(-c2nn(-c3ccccc3)cc2/C=N/O)cc1OC,21,18,-3,27,18,4,.
O=C(CN1CCN(S(=O)(=O)c2ccc(F)cc2)CC1)NC1CCCC1,-1,3,12,1,23,5,.
CN(C)CCCN(C(=O)c1ccc(C(=O)c2ccccc2)cc1)c1nc2c(F)cccc2s1,47*,19,-2,18,13,28,13
Cc1ccc(C(C)C)c(OCCCN2C(=O)NC(C)(C)C2=O)c1,43*,7,-11,18,0,1,22
Clc1ccccc1OCc1nnc(-c2ccccc2Br)o1,49*,36,20,48,7,20,34*
Cc1cccc(Cn2ccc(NC(=O)c3cccnc3)n2)c1,-2,19,-13,3,6,-5,.
O=C(NCc1cccnc1)/C(=C/c1ccc(-c2cccc(Cl)c2)o1)S(=O)(=O)c1ccccc1,44*,32,-2,48,0,21,36*
CC(C)c1ccc(S(=O)(=O)Nc2ccc(-n3cnnn3)cc2)cc1,23,21,.,13,16,.,.
C/C(CC(=O)Nc1ccc(N(C)C)cc1)=N\NC(=O)c1ccccn1,49*,20,-1,22,19,-13,32*
N#Cc1c(F)cccc1NCCCn1ccnc1,-9,12,-12,-14,9,.,.
CCC1CCc2c(sc(N)c2C(N)=O)C1 (stereo not given),21,15,-1,20,7,.,.
COC(=O)c1c(NC(=O)c2ccoc2C)sc2c1CCC2,11,-10,-1,22,30,-18,.
COc1cc(/C=C/c2nc(-c3ccccc3O)n[nH]2)cc(OC)c1OC,40*,38,-13,45,-12,16,28
CN(C)c1ccccc1C(=O)c1ccccc1N(C)C,40*,30,-6,24,9,13,22
N#Cc1cccc(-n2c(-c3ccccc3)nnc2-c2ccccc2)c1C#N,46*,20,-11,42,17,0,35*
COc1ccc(NC(=O)C2CCN(c3cc(C)nc(-c4ccccc4)n3)CC2)cc1,43*,22,2,38,19,44,30
CCc1ccc(NC(=O)C(C)OC(=O)CC(NC(C)=O)c2ccccc2)cc1 (stereo not given),12,-4,1,13,9,18,.
COc1ccccc1C(=O)Nc1nnc(-c2ccc(Cl)cc2)o1,8,1,4,28,31,-6,.
C=CC(=O)Oc1ccc(N2Cc3ccccc3C2=O)cc1,60*,4,5,21,-30,.,68*
SMILES,tim10-1 inh,TIM10 inh,SKKanGAS inh,tim23-1 inh,NLRP3 yeast inh,NALP1 inh,tim10-1 confirm
Cc1nn2c(=O)c3c4c(sc3nc2n1-c1ccccc1)COC(C)(C)C4,9,-8,4,5,-4,27,.
COCCCNC(=S)N1CCN(c2nc(-c3ccc(F)cc3)cs2)CC1,44*,19,16,48,18,-77,33*
CCOc1ccc(-n2c(CCc3ccccc3)n[nH]c2=S)cc1,41*,24,-3,17,13,-10,18
COCCCNC(=O)c1c(N)n(/N=C/c2ccccn2)c2nc3ccccc3nc12,42*,29,37,8,-2,8,27
Cc1ccc(/C=C2\SC(=S)N(CCCC(=O)Nc3ccccc3C(=O)O)C2=O)cc1,29,9,21,24,16,0,.
Nc1nc(SCc2ccc(Cl)cc2Cl)n[nH]1,10,7,3,19,17,7,.
O=C(NCCC1=CCCCC1)NC12CC3CC(CC(C3)C1)C2,41*,36,15,33,3,11,32*
O=C(CN1C(=O)NC(c2ccccc2)(c2ccccc2)C1=O)NCCc1ccc(F)cc1,-1,-6,.,13,12,.,.
CC(C)Cn1c(-c2csc3ccccc23)n[nH]c1=S,38,35,-4,35,22,-31,.
COCCNC(=O)c1cc2c(s1)-c1ccc(Cl)cc1SC2,42*,10,10,33,23,21,41*
NC(=O)COC(=O)c1ccc(Cl)c(S(=O)(=O)N(Cc2ccccc2)c2ccc(Cl)cc2)c1,41*,8,6,28,16,39,32*
Cc1ccccc1-c1nnc2c3ccccc3c(C)nn12,4,1,4,17,25,6,.
CCN(CC(=O)Nc1ccc(NC(C)=O)cc1)CC(=O)Nc1cc(C)on1,-11,6,.,-3,3,.,.
CCN1CCCC1CNCc1cccc(OC)c1OCc1ccc(F)cc1 (stereo not given),9,3,-1,-5,17,29,.
O=C1CN(C(=O)/C=C/c2cccc(Cl)c2)c2ccccc2N1,41*,27,-15,22,20,6,34*
CCn1nccc1C(=O)Nc1ccc(C(=O)OC(C)C)cc1,26,10,-3,24,43,12,.
COC(=O)c1ccccc1NC(=O)CSc1nc(O)cc(=O)n1C1CCCC1,46*,5,25,17,11,6,24
COC(=O)/C(=C\c1ccc(O)cc1)c1nc2ccccc2[nH]1,23,24,16,22,6,-9,.
CC(=O)c1ccc(N=Nc2ccc(C)cc2)cc1,13,22,2,23,17,7,.
O=S(=O)(NCCSc1ccccc1)c1ccc2c(c1)OCCO2,41*,5,-4,36,11,34,24
